Test results: the supplement of paper PMC10849652
Of roughly 7,900 targets only a part is listed; those with a hit were picked by preference. About 0.6% of all pairs of compound and target were hits.

How the values were obtained:
Assay in all cases: log2 fold change, soluble protein after heating vs DMSO (PISA); higher = thermal stabilisation; K562 cells, 10 uM, 30 min; active = over 0.2 and 3.5 SD of the protein, either way, in both replicates (recomputed)
[1] = compound: CS(=O)(=O)c1ccc(-c2cnc(N)c(C(=O)Nc3ccccc3)n2)cc1
How it was run: (§1)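 K562 cells (2×10^6 cells/mL) were treated with 10 μM compound for 30 min, and aliquots were heated for 3 min over 48°C-58°C. Pooled aliquots were extracted in PBS with 0.5% NP-40 at 4°C, and the supernatant after 21,000xg for 90 min was measured by TMTpro 16plex LC-MS/MS with channel sums equalised. Reported thermal stability, relative to control samples and from duplicates, is a log2 fold change.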

crizotinib = compound: C[C@@H](Oc1cc(-c2cnn(C3CCNCC3)c2)cnc1N)c1c(Cl)ccc(F)c1Cl [crizotinib]
How it was run: as §1

[2] = compound: C[C@@H]1COCCN1C2=NC(=NC(=C2)C3(CC3)S(=O)(=O)C)C4=C5C=CNC5=CC=C4
How it was run: as §1

[3] = compound: C[C@H](C1=CC=C(C=C1)C(=O)NC2=C3C=CNC3=NC=C2)N
How it was run: as §1

duvelisib = compound: C[C@H](Nc1ncnc2nc[nH]c12)c1cc2cccc(Cl)c2c(=O)n1-c1ccccc1 [duvelisib]
How it was run: as §1

gandotinib = compound: Cc1cc(Nc2cc(CN3CCOCC3)c3nc(C)c(Cc4ccc(Cl)cc4F)n3n2)n[nH]1 [gandotinib]
How it was run: as §1

tozasertib = compound: Cc1cc(Nc2cc(N3CCN(C)CC3)nc(Sc3ccc(NC(=O)C4CC4)cc3)n2)n[nH]1 [tozasertib]
How it was run: as §1

[4] = compound: Cc1cc(SCc2sc(-c3ccc(C(F)(F)F)cc3)nc2C)ccc1OCC(=O)O
How it was run: as §1

doramapimod = compound: Cc1ccc(-n2nc(C(C)(C)C)cc2NC(=O)Nc2ccc(OCCN3CCOCC3)c3ccccc23)cc1 [doramapimod]
How it was run: as §1

ispinesib = compound: Cc1ccc(C(=O)N(CCCN)[C@@H](c2nc3cc(Cl)ccc3c(=O)n2Cc2ccccc2)C(C)C)cc1 [ispinesib]
How it was run: as §1

bafetinib = compound: Cc1ccc(NC(=O)c2ccc(CN3CC[C@H](N(C)C)C3)c(C(F)(F)F)c2)cc1Nc1nccc(-c2cncnc2)n1 [bafetinib]
How it was run: as §1

[5] = compound: Cc1cccc(CC(=O)N2CCc3c2ccc(-c2cn(C)c4ncnc(N)c24)c3F)n1
How it was run: as §1

nilotinib = compound: Cc1cn(-c2cc(NC(=O)c3ccc(C)c(Nc4nccc(-c5cccnc5)n4)c3)cc(C(F)(F)F)c2)cn1 [nilotinib]
How it was run: as §1

[6] = compound: Cc1nc(Nc2n[nH]c3c2CN(C(=O)N[C@H](CN(C)C)c2ccccc2)C3(C)C)c2sccc2n1
How it was run: as §1

dasatinib = compound: Cc1nc(Nc2ncc(C(=O)Nc3c(C)cccc3Cl)s2)cc(N2CCN(CCO)CC2)n1 [dasatinib]
How it was run: as §1

[7] = compound: Cc1ncc(-c2ccnc(Nc3ccc(S(C)(=O)=O)cc3)n2)n1C(C)C
How it was run: as §1

[8] = compound: Cn1cc(-c2ccc3c(c2)CCN3C(=O)Cc2cccc(C(F)(F)F)c2)c2c(N)ncnc21
How it was run: as §1

[9] = compound: Cn1cc(-c2ccc3nnc(C(F)(F)c4ccc5ncccc5c4)n3n2)cn1
How it was run: as §1

tipifarnib = compound: Cn1cncc1[C@@](N)(c1ccc(Cl)cc1)c1ccc2c(c1)c(-c1cccc(Cl)c1)cc(=O)n2C [tipifarnib]
How it was run: as §1

mubritinib = compound: FC(F)(F)c1ccc(/C=C/c2nc(COc3ccc(CCCCn4ccnn4)cc3)co2)cc1 [mubritinib]
How it was run: as §1

Measured: log2 fold change

CPT2 (UniProt P23786)
Sequence of UniProt P23786 (P23786 whole entry, looked up): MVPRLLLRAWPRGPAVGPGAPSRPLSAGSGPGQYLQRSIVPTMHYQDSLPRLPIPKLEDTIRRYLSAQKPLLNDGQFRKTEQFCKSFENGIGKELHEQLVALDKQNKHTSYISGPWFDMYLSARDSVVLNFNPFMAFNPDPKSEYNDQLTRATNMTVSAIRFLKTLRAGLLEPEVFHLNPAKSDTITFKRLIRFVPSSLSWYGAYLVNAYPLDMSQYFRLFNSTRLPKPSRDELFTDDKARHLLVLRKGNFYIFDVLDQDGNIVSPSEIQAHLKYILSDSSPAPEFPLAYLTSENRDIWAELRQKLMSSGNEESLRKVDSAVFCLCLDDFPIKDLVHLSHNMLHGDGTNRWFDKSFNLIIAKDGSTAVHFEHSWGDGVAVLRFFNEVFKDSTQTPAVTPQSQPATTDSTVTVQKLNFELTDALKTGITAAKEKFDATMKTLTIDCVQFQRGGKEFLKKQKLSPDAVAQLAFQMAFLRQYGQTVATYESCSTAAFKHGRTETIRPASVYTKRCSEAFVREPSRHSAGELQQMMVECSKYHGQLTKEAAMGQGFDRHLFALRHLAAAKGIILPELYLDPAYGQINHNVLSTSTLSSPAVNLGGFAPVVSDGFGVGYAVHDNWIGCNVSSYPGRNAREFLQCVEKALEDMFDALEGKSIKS
inactive: crizotinib -0.42 | [2] 0.06 | [3] -0.01 | duvelisib 0.069 | gandotinib 0.119 | tozasertib -0.049 | doramapimod -0.019 | ispinesib -0.306 | bafetinib -0.115 | [5] 0.008 | nilotinib 0.096 | [6] -0.003 | dasatinib 0.217 | [7] 0.047 | [8] 0.268 | [9] 0.265 | tipifarnib -0.076
active: [1] 0.701 | [4] 1.04 | mubritinib 0.763

CSNK2B (UniProt P67870)
Sequence of UniProt P67870 (P67870 whole entry, looked up): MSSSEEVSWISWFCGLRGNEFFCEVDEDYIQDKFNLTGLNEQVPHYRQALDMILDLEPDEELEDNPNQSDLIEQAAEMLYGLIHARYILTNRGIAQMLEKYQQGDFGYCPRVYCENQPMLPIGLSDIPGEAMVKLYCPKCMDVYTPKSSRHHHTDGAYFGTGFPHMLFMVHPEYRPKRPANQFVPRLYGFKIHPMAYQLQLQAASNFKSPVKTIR
inactive: [1] 0.05 | crizotinib -0.037 | [2] 0.049 | [3] -0.128 | duvelisib 0.075 | gandotinib -0.027 | tozasertib 0.006 | [4] -0.005 | doramapimod -0.002 | ispinesib 0.016 | bafetinib 0.036 | [5] 0.014 | nilotinib 0.052 | [6] 0.018 | dasatinib 0.015 | [7] -0.05 | [8] 0.038 | [9] -0.01 | tipifarnib -0.042 | mubritinib -0.017

CA1 (UniProt P00915)
Sequence of UniProt P00915 (P00915 whole entry, looked up): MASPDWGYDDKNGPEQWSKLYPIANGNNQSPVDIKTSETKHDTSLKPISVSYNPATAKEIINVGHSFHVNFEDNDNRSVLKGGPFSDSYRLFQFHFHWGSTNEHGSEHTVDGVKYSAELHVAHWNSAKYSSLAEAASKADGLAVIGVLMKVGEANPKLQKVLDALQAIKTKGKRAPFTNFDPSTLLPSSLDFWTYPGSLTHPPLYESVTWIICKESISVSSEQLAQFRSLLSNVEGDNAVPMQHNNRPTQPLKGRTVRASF
inactive: [1] 0.005 | crizotinib 0 | [2] 0.046 | [3] -0.094 | duvelisib -0.001 | gandotinib -0.036 | tozasertib 0.018 | [4] 0.019 | doramapimod -0.012 | ispinesib 0.116 | bafetinib -0.017 | [5] -0.055 | nilotinib -0.004 | [6] -0.014 | dasatinib -0.007 | [7] 0.011 | [8] 0.029 | [9] -0.008 | tipifarnib -0.011 | mubritinib 0.067

CBR1 (UniProt P16152)
Sequence of UniProt P16152 (P16152 whole entry, looked up): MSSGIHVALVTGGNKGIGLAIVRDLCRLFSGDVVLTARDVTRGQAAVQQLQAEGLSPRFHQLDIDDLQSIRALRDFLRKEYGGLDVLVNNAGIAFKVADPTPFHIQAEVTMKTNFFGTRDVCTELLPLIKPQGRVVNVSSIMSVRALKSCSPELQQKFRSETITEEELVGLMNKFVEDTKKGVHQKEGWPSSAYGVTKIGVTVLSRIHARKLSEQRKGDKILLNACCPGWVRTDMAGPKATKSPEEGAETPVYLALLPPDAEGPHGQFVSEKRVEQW
inactive: [1] 0.006 | crizotinib 0.048 | [2] 0.052 | [3] -0.163 | duvelisib 0.038 | gandotinib 0.034 | tozasertib -0.025 | [4] -0.024 | doramapimod 0.003 | ispinesib 0.194 | bafetinib 0 | [5] 0.011 | nilotinib -0.012 | [6] 0.003 | dasatinib -0.02 | [7] 0.022 | [8] 0.081 | [9] -0.031 | tipifarnib -0.044 | mubritinib -0.01

CS (UniProt O75390)
Sequence of UniProt O75390 (O75390 whole entry, looked up): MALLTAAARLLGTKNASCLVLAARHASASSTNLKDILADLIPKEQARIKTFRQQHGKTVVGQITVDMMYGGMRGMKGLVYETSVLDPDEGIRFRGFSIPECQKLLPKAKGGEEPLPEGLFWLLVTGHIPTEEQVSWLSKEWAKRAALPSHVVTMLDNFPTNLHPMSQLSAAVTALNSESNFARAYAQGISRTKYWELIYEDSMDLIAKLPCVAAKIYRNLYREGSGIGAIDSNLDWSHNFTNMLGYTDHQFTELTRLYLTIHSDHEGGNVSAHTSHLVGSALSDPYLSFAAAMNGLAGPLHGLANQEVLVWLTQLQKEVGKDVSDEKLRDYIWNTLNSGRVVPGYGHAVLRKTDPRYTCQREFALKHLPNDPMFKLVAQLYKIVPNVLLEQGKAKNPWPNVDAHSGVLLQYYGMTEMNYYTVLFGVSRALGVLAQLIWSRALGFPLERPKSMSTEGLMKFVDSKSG
inactive: [1] 0.044 | crizotinib -0.122 | [2] 0.072 | [3] -0.034 | duvelisib 0.059 | gandotinib -0.037 | tozasertib 0.027 | [4] 0.061 | doramapimod 0.017 | ispinesib -0.157 | bafetinib 0.013 | [5] -0.061 | nilotinib 0.011 | [6] -0.051 | dasatinib -0.131 | [7] -0.097 | [8] 0.075 | [9] 0.083 | tipifarnib -0.033 | mubritinib 0.015

CBX5 (UniProt P45973)
Sequence of UniProt P45973 (P45973 whole entry, looked up): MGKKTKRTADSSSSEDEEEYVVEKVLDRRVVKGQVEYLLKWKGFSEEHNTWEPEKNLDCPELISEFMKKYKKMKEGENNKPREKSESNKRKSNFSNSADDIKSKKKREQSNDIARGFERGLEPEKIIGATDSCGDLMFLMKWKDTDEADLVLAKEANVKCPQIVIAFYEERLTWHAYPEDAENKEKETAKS
inactive: [1] 0.012 | crizotinib 0.128 | [2] -0.037 | [3] -0.058 | duvelisib 0.029 | gandotinib -0.015 | tozasertib -0.01 | [4] 0.059 | doramapimod -0.045 | ispinesib 0.092 | bafetinib -0.019 | [5] 0.01 | nilotinib 0.002 | [6] -0.138 | dasatinib -0.069 | [7] -0.064 | [8] -0.01 | [9] -0.02 | tipifarnib -0.048 | mubritinib 0.062

COX6B1 (UniProt P14854)
Sequence of UniProt P14854 (P14854 whole entry, looked up): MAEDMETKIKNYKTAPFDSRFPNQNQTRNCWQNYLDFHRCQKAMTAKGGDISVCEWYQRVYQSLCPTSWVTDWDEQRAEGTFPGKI
active: [9] 0.377
inactive: [1] -0.001 | crizotinib 0.184 | [2] 0.195 | [3] 0 | duvelisib 0.163 | gandotinib -0.027 | tozasertib 0.105 | [4] 0 | doramapimod -0.06 | ispinesib 0.226 | bafetinib -0.081 | [5] -0.023 | nilotinib -0.02 | [6] -0.01 | dasatinib 0.019 | [7] -0.027 | [8] 0.228 | tipifarnib -0.044 | mubritinib 0.054

CNOT4 isoform 6 (UniProt O95628)
inactive: [1] 0.007 | crizotinib 0.031 | [2] 0.056 | [3] -0.076 | duvelisib 0.06 | gandotinib -0.005 | tozasertib -0.009 | [4] 0.014 | doramapimod -0.02 | ispinesib 0.066 | bafetinib -0.088 | [5] -0.036 | nilotinib -0.024 | [6] -0.042 | dasatinib -0.034 | [7] -0.003 | [8] 0.021 | [9] 0.033 | tipifarnib 0.027 | mubritinib 0.023

CLSPN (UniProt Q9HAW4)
Sequence of UniProt Q9HAW4 (Q9HAW4 whole entry, looked up): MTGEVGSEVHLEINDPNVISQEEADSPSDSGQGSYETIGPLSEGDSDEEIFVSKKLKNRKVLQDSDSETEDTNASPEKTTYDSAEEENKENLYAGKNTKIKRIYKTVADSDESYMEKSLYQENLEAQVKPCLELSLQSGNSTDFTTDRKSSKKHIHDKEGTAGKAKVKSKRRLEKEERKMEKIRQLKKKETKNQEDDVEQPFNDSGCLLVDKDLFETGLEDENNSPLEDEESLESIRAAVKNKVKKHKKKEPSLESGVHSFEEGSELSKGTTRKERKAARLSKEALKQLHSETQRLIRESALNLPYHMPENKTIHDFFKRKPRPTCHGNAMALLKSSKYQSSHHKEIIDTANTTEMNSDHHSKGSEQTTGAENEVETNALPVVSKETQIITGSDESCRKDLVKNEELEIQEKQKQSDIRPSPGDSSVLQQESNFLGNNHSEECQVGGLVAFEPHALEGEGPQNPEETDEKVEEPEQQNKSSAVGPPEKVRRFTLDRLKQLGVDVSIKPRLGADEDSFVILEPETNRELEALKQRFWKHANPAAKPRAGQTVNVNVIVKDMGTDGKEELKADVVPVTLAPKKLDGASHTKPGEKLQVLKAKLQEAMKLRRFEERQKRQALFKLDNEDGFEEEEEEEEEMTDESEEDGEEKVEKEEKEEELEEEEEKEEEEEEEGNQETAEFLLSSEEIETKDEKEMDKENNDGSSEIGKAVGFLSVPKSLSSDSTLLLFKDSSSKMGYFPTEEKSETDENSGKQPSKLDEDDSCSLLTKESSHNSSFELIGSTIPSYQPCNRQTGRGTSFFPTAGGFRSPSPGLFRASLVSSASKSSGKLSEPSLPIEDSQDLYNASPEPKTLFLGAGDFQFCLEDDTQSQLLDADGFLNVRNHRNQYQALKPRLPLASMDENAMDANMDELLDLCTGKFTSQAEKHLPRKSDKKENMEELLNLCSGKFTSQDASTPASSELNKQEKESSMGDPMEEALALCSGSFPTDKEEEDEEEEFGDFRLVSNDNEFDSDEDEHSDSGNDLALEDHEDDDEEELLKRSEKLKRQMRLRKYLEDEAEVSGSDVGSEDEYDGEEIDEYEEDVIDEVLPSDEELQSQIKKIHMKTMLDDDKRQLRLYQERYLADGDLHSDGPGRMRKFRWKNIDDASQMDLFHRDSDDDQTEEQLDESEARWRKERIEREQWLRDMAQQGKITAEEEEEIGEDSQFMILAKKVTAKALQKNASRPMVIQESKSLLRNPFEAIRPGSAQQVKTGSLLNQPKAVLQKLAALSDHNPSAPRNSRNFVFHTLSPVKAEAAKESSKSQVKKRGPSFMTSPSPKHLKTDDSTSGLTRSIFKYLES
inactive: [1] -0.028 | crizotinib 0.039 | [2] -0.04 | [3] -0.046 | duvelisib -0.045 | gandotinib 0.047 | tozasertib 0.049 | [4] -0.104 | doramapimod 0.001 | ispinesib 0.107 | bafetinib -0.071 | [5] -0.035 | nilotinib 0.018 | [6] -0.011 | dasatinib 0.094 | [7] -0.123 | [8] -0.021 | [9] -0.03 | tipifarnib 0.045 | mubritinib 0.053

CD151 (UniProt P48509)
Sequence of UniProt P48509 (P48509 whole entry, looked up): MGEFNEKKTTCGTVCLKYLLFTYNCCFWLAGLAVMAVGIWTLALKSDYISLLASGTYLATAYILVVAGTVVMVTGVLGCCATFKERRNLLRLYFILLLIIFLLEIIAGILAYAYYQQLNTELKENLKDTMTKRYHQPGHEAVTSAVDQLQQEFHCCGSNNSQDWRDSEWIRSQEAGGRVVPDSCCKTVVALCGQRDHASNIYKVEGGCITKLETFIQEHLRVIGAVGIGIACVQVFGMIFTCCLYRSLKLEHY
inactive: [1] -0.151 | crizotinib 0.208 | [2] 0.07 | [3] -0.089 | duvelisib 0.138 | gandotinib -0.19 | tozasertib -0.04 | [4] -0.043 | doramapimod -0.056 | ispinesib 0.068 | bafetinib 0.135 | [5] 0.015 | nilotinib -0.072 | [6] 0.157 | dasatinib 0.063 | [7] 0.019 | [8] 0.025 | [9] -0.002 | tipifarnib -0.076 | mubritinib -0.092

CCNH (UniProt P51946)
Sequence of UniProt P51946 (P51946 whole entry, looked up): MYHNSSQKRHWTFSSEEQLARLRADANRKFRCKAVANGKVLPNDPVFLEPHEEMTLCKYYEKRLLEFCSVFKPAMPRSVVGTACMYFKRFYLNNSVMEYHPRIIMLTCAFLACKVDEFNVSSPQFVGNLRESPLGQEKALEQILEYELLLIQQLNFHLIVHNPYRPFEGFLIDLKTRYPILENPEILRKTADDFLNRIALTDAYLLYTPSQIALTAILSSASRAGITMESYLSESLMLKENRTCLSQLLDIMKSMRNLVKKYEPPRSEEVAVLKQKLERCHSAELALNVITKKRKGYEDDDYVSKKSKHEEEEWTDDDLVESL
inactive: [1] -0.033 | crizotinib 0.033 | [2] 0.048 | [3] -0.031 | duvelisib 0.037 | gandotinib 0.013 | tozasertib 0.046 | [4] -0.01 | doramapimod -0.086 | ispinesib 0.098 | bafetinib -0.064 | [5] -0.01 | nilotinib -0.008 | [6] 0.113 | dasatinib 0.023 | [7] -0.056 | [8] -0.005 | [9] 0.005 | tipifarnib 0.051 | mubritinib 0.08

CKB (UniProt P12277)
inactive: [1] 0.059 | crizotinib -0.174 | [2] 0.077 | [3] 0.053 | duvelisib 0.031 | gandotinib -0.109 | tozasertib -0.058 | [4] 0.021 | doramapimod -0.009 | ispinesib -0.022 | bafetinib 0.02 | [5] 0.02 | nilotinib 0.051 | [6] 0.037 | dasatinib -0.142 | [7] -0.008 | [8] 0.081 | [9] 0.01 | tipifarnib -0.057 | mubritinib 0.062

CKS1B (UniProt P61024)
Sequence of UniProt P61024 (P61024 whole entry, looked up): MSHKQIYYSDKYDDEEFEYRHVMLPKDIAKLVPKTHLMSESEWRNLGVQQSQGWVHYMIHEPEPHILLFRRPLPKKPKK
inactive: [1] -0.013 | crizotinib 0.063 | [2] 0.06 | [3] -0.051 | duvelisib 0.022 | gandotinib 0 | tozasertib 0.02 | [4] -0.093 | doramapimod -0.026 | ispinesib 0.224 | bafetinib -0.065 | [5] -0.06 | nilotinib 0.14 | [6] -0.016 | dasatinib 0 | [7] 0.026 | [8] 0.067 | [9] 0.017 | tipifarnib -0.043 | mubritinib 0.056

CSK (UniProt P41240)
Sequence of UniProt P41240 (P41240 whole entry, looked up): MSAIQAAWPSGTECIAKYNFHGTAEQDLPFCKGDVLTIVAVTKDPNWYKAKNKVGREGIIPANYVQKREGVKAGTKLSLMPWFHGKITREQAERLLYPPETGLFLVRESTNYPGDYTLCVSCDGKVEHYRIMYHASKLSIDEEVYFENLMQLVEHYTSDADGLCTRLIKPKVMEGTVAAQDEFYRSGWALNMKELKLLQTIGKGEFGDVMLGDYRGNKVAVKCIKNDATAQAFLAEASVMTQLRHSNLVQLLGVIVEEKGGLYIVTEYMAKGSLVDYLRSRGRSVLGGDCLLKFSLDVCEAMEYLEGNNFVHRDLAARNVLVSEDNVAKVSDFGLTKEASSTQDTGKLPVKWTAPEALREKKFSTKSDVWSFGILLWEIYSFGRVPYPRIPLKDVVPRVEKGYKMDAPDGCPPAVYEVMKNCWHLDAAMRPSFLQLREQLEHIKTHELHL
inactive: [1] 0.082 | crizotinib -0.033 | [2] 0.112 | [3] -0.004 | duvelisib -0.018 | gandotinib -0.018 | tozasertib 0.026 | [4] 0.046 | doramapimod 0.003 | ispinesib -0.028 | bafetinib 0.088 | [5] 0.019 | nilotinib 0.126 | [6] -0.001 | dasatinib 0.137 | [7] 0.017 | [8] 0.019 | [9] -0.031 | tipifarnib -0.129 | mubritinib 0.107

CDC42BPB (UniProt Q9Y5S2)
inactive: [1] 0.068 | crizotinib 0.056 | [2] -0.031 | [3] -0.149 | duvelisib 0.012 | gandotinib 0.029 | tozasertib 0.112 | [4] 0.005 | doramapimod 0.01 | ispinesib -0.148 | bafetinib 0.22 | [5] -0.034 | nilotinib 0.062 | [6] -0.118 | dasatinib -0.029 | [7] 0.106 | [8] -0.054 | [9] -0.017 | tipifarnib 0.094 | mubritinib 0.177

COX5B (UniProt P10606)
Sequence of UniProt P10606 (P10606 whole entry, looked up): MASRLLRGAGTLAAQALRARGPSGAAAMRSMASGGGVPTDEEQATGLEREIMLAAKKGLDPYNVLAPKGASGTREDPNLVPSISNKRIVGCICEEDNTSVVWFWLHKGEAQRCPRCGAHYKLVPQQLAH
inactive: [1] -0.07 | crizotinib 0.186 | [2] 0.081 | [3] -0.169 | duvelisib 0.124 | gandotinib 0.218 | tozasertib 0.077 | [4] -0.001 | doramapimod 0.022 | ispinesib 0.265 | bafetinib -0.032 | [5] 0.013 | nilotinib 0.026 | [6] 0.011 | dasatinib 0.105 | [7] -0.043 | [8] 0.134 | [9] 0.221 | tipifarnib -0.108 | mubritinib 0.024
